The values below come from PubChem BioAssay (Tox21).

Results filed as inconclusive are left out. Where a call stands in place of a potency, no number is given. Active and inactive are the calls of the source. Calls come from the whole dose curve; as a rule, active = well fitted activation curve with a large enough effect in the repeat runs; inconclusive = weak or mixed curves; inactive = flat fitted curve, though single readings scatter.
Note: nearly all actives have a fitted effect of over 45% in size.
Potency is the fitted concentration of half-maximal effect.

The first assay in a line: A CellTox Green Cytotoxicity Assay to monitor cytotoxicity in HEK293 cells - 24 hour (AID 1224875). Particulars: CellTox Green fluorescence; series mostly up to 76.8 µM. In short, it runs like this: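 Dead-cell fluorescence measured kinetically: asymmetric cyanine dye, HEK293, 600 cells/well, 5 h settle, 23 nL cpd/DMSO, 37 C, reads 0–40 h every 8 h.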
Take `O=C(CCN1CCC(c2ccccc2)C1)c1ccc2c(c1)OCCO2` (stereo not given): the Potency entry is “inactive”.

On to `C=C(C)CCO`, for which the Potency result was “inactive”.

For the molecule `CSc1ccc(O)cc1C`, the Potency result is “inactive”.

On to `Cc1cccc2c1ccc1ccccc12`, for which the Potency result is “inactive”.

For `CCCCCCCCCCCCCCCCC(C(=O)O)C(O)(CC(=O)O)C(=O)O` (stereo not given), the Potency entry was “inactive”.

On to `NCc1cccc(C2CCN(C(=O)c3ccc(C#Cc4ccccc4F)o3)CC2)c1`, for which the Potency was 49 µM (active).

With `C=C1C(CCl)(CCl)C2(Cl)C(Cl)C(Cl)C1(Cl)C2(Cl)Cl` (stereo not given), the Potency is 54.3 µM (active).

Turning to `CCN(CC)c1ccc(C=O)c(O)c1`, the Potency result is “inactive”.

Take `O=C(NCc1ncc(C(F)(F)F)cc1Cl)c1c(Cl)cccc1Cl`: the Potency result is “inactive”.

On to `CCC(C)(C)c1ccc(CC(C)CN2C[C@@H](C)O[C@@H](C)C2)cc1` (stereo not given in full), for which the Potency is 23.9 µM (active).

On to `CC(C)(C)c1ccc(OC2CCCCC2O)cc1` (stereo not given), for which the Potency was 54.9 µM (active).

With `C=CC(=O)O[C@H]1C[C@@H]2CC[C@@]1(C)C2(C)C`, the Potency entry was “inactive”.

As to `C=C1CC[C@H]2O[C@]2(C)CC[C@@H]2[C@@H]1CC2(C)C`, the Potency result was “inactive”.

For `O=C(CCCCCCCCc1cccnc1)N1CCC(C=C(c2ccccc2)c2ccccc2)CC1`, the Potency result was “inactive”.

For the molecule `CN(C)CCOc1ccc(/C(=C(/CCCl)c2ccccc2)c2ccccc2)cc1`, the Potency was 45.8 µM (active).

Regarding `O=C1OC(O)C(C(Cl)Cl)=C1Cl` (stereo not given), the Potency entry is “inactive”.

Take `CCc1c(C)cc(N)c(CC)c1N`: the Potency result was “inactive”.

Take `O=C1OC2(c3ccccc31)c1ccc(O)c(Br)c1Oc1c2ccc(O)c1Br`: the Potency was 6.92 µM (active).

On to `CCC1(C)C(=O)N(Cl)C(=O)N1Cl` (stereo not given), for which the Potency result was “inactive”.

For the molecule `CCCCCc1ccc(O)cc1`, the Potency is 38.9 µM (active).

Consider `CC(O)(c1ccc(Cl)cc1)c1ccc(Cl)cc1`, for which the Potency was 49 µM (active).

Consider `c1ccc(-c2ccc(C(c3ccccc3)n3ccnc3)cc2)cc1` (stereo not given), for which the Potency entry is “inactive”.

Take `CN(C/C=C/c1ccccc1)Cc1cccc2ccccc12`: the Potency is 19 µM (active).

`CC(C)c1ccc2sc3ccccc3c(=O)c2c1`: the Potency entry is “inactive”.

As to `CC(C)=NNC(N)=S`, the Potency entry is “inactive”.

As to `CCC(=O)OC/C=C(\C)CCC=C(C)C`, the Potency result was “inactive”.

A short description of another assay: A CellTox Green Cytotoxicity Assay to monitor cytotoxicity in HepG2 cells - 16 hour (AID 1224876). Particulars: CellTox Green fluorescence; series mostly up to 76.8 µM. In a few lines:
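First, HepG2 cells (600/well) mixed with reagent were plated; second, after 5 h at 37 C they received compounds via pintool; third, fluorescence was measured at 0 h through 40 h at 8 h intervals.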
On to `O=C(CCN1CCC(c2ccccc2)C1)c1ccc2c(c1)OCCO2` (stereo not given), for which the Potency result is “inactive”.

On to `Cc1cccc2c1ccc1ccccc12`, for which the Potency entry is “inactive”.

As to `NCc1cccc(C2CCN(C(=O)c3ccc(C#Cc4ccccc4F)o3)CC2)c1`, the Potency is 38.9 µM (active).

For the molecule `C=C1C(CCl)(CCl)C2(Cl)C(Cl)C(Cl)C1(Cl)C2(Cl)Cl` (stereo not given), the Potency entry was “inactive”.

On to `CN1CCN(CCCN2c3ccccc3Sc3ccc(Cl)cc32)CC1`, for which the Potency was 23.9 µM (active).

With `O=C(NCc1ncc(C(F)(F)F)cc1Cl)c1c(Cl)cccc1Cl`, the Potency entry was “inactive”.

For the molecule `Cc1ccc(Cl)c(N)c1Cl`, the Potency entry was “inactive”.

Regarding `CC1=C(/C=C/C(C)=C/C=C/C(C)=C\C(=O)O)C(C)(C)CCC1`, the Potency entry is “inactive”.

For the molecule `C=CC(=O)O[C@H]1C[C@@H]2CC[C@@]1(C)C2(C)C`, the Potency entry was “inactive”.

With `O=C(CCCCCCCCc1cccnc1)N1CCC(C=C(c2ccccc2)c2ccccc2)CC1`, the Potency entry is “inactive”.

On to `O=C1OC(O)C(C(Cl)Cl)=C1Cl` (stereo not given), for which the Potency entry is “inactive”.

Consider `Cc1ccc(C2OC[C@@H]3OC(c4ccc(C)cc4)O[C@H]([C@H](O)CO)[C@@H]3O2)cc1` (stereo not given in full), for which the Potency result was “inactive”.

On to `CC(O)(c1ccc(Cl)cc1)c1ccc(Cl)cc1`, for which the Potency is 49 µM (active).

Regarding `C1=CCCC1`, the Potency entry is “inactive”.
